Data on 40 compounds can be found in PubChem BioAssay (NCI).

The panel holds about 83,000 compounds, 20% with a hit somewhere; the sample as a whole holds those more often.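 Plates (96-well) were seeded with cells, treated with compound at one concentration, and incubated for 48 hours before percent growth was determined.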 Unmarked numbers belong to inactive results. Activity calls are given as the source filed them.

The subject of this experiment is SR leukemia. Nature of the experiment: NCI-60 one-dose screen, 48 h (100 = growth as untreated, 0 = no growth, -100 = all killed). The following applies: 10 µM unless noted. Here is the method: Growth inhibition of the SR human tumor cell line is measured as a screen for anti-cancer activity. Cells are grown in 96 well plates and exposed to the test compound for 48 hours. Compounds are tested at a single concentration, which is 10^-5 M for most compounds. The reported endpoint is percent growth (GI% or GIPRCNT), where numbers from 0 - 100% represent growth inhibition, and numbers from -100% - 0 represent cell death. For example, a value of 40 represents 60% growth inhibition. A value of 0 means no net growth occurred over the course of the experiment. A value of -40 indicates 40% of cells at the beginning of the experiment died by the end of the experiment. A value of -100 means all cells are dead at the end of the experiment.
NCI-60 Human Tumor Cell Lines Screen was performed using the standard one-dose NCI protocol, which is described in more detail at https://dtp.cancer.gov/discovery_development/nci-60/default.htm.
Compounds with GIPRCNT values below 10 were considered active. Activity score was based on GIPRCNT using the following formula: […]
Score is 0 for GIPRCNT values of 100 or above, 50 for GIPRCNT values of 0, and 100 for GIPRCNT values of -100.
In the case of `N#C/C(=C1C=C/C(=N/O)C(Cl)=C/1)c1ccc(Cl)cc1`, the growth was 78.5%.
`CC(=O)c1cc2c(N)c(C(=O)Nc3cccc4c3OCCO4)sc2nc1C`: the growth is 80.8%.
For the compound `CC(=O)Oc1csc(N(C(C)=O)c2cccc(C(F)(F)F)c2)n1`, the growth was 107%.
The value for `COc1ccc(/C=C(\C#N)c2cc(OC)c3c(c2)OCO3)cc1` was 1.82% (active).
The value for `CC(C)C1=CC2=C(C=O)C[C@@H]3[C@](C)(CCC[C@@]3(C)C(=O)OCC#CCN3CCCC3)[C@H]2CC1` was 26.4%; that for `ClC(Cl)c1nc(-c2ccccc2)nc2cc(-c3ccccc3)nn12` was 90.7%; that for `O=C(NCCNc1nccc(-n2ccc3cccnc32)n1)c1ccc(C(F)(F)F)cc1` was 105%.
Turning to `COC(=O)C(Sc1ccc(Cl)cc1)C1SC(=S)N(Cc2ccccc2)C1=O` (stereo not given), the growth was 50.8%.
With `CCOC(=O)CN1/C(=N/c2sc3c(c2C(=O)OCC)CCN(C(=O)OCC)C3)SC(=O)/C1=C\C(=O)OC`, the growth was 29.8%.
Consider `Brc1cccc(-c2cc(-c3ccc4nccnc4c3)[nH]n2)c1`, for which the growth is 33.8% [25 µM].
For `Brc1ccc(-c2[nH]ncc2-c2c[nH]c3ccccc23)cc1`, the growth was 100%.
As to `COc1ccc(C(=O)NC(=O)Nc2cc3c(cc2F)/C(=C/c2[nH]c(C)c(CCC(=O)O)c2C)C(=O)N3)c(F)c1`, the growth is 26.5%.
The value for `COc1cc(C2C3=C(COC3=O)Nc3cc4c(cc32)OCO4)cc2c1OCO2` (stereo not given) was -0.432% (active); that for `COc1cccc(CC(C)=C(c2ccc(OCCN3CCCCC3)cc2)c2ccc(OCCN3CCCCC3)cc2)c1` was -41.2% (active); that for `COc1ccc(C2=C(c3cc(OC)c(OC)c(OC)c3)C(=O)CC2)cc1` was 15.7%.
Take `Nc1cccc(-c2nc3sccn3c2-c2ccnc(NCCCNS(=O)(=O)c3cccc4ccccc34)n2)c1`: the growth is 38.7%.
Regarding `C=C(C)[C@@H]1C[C@@H]2Cc3ccc(Cl)c(C)c3N1O2`, the growth was 80.2%.
The value for `CC(C)NCCCNC1=C(Cl)C(=O)c2ccccc2C1=O` was -22.7% (active).
Consider `CC(C)(C)n1cc(-c2ccnc(NCCCNS(=O)(=O)c3ccc(Br)cc3)c2)c(-c2cccc(O)c2)n1`, for which the growth is -16% (active).
`COc1ccncc1S(=O)(=O)NC(=O)Nc1ccc(Cl)c(Cl)c1`: the growth is 74.8%.
As for `CC1=C(C#N)C(=O)NC(C)C1` (stereo not given), the growth is 110%.
Turning to `COC1=C(OC)C(=O)C(CCCCCCCCCC[P+](c2ccccc2)(c2ccccc2)c2ccccc2)=C(C)C1=O`, the growth is -27% (active).
The value for `COc1ccc(C(=O)c2cc(OC)c3c(c2)OCO3)cc1O` was 9.89% (active); that for `Fc1ccccc1-c1nc(-c2nc3cc(Cl)c(Cl)cc3[nH]2)c2ccccn12` was 20.7%.
In the case of `COC(OC)c1ccccc1`, the growth was 93.9%.
In the case of `COc1ccc(Nc2ncccc2C(=O)NCc2cn(Cc3cccc(Oc4ccccc4)c3)nn2)c(OC)c1` it was 30.3%.
As for `O=C1/C(=C/c2ccccc2)CN(C(=O)CCN2CCC(=NO)CC2)C/C1=C\c1ccccc1`, the growth is 7.97% (active).
Turning to `Cc1c(C(=O)/C=C/c2csc3ccccc23)[n+](=O)c2ccccc2n1[O-]`, the growth is 13.5%.
In the case of `COc1ccc(-c2c(N)n[nH]c2-c2cc(OC)c3c(c2)OCCO3)cc1` it was -6.97% (active); in that of `NC(=S)N/N=C1\CCCC(C(F)(F)F)C1` (stereo not given), 78.7%; in that of `Fc1ccc(Nc2ncnc3ccc(-c4cnc5[nH]ccc5c4)cc23)cc1Cl`, -26.1% (active).
In the case of `O=C1/C(=C/c2ccc(Cl)cc2)CN(C(=O)CCN2CCC(=NO)CC2)C/C1=C\c1ccc(Cl)cc1` it was -5.09% (active).
As for `CC(C)CC1NC(C)(C)CO1` (stereo not given), the growth was 124%.
Turning to `Cc1ccc(N2CCN(C(C)C(N)=O)CC2)cc1` (stereo not given), the growth was 154%.
`Cn1c(=O)cc(NC(=O)CN2CCN(c3cc4c(cc3F)c(=O)c(C(=O)O)cn4C3CC3)CC2)[nH]c1=O`: the growth was 103%.
In the case of `O=c1ccn(C2CC(O)C(O)C(CO)O2)c(=O)[nH]1` (stereo not given) it was 123%; in that of `O=Nc1c(-c2cccc([N+](=O)[O-])c2)nc2ncccn12`, -27.8% (active); in that of `CCCOC(=O)n1cccc1`, 114%.
In the case of `COc1ccc2c(c1)[nH]c(=O)c1c3cc(OC)ccc3cn21`, the growth was 20.4%.
For the compound `CCC1=CCC[C@@]2(C)CCC[C@@]3(C)CCCC(C)(C)[C@]1([O-])[O+]32`, the growth was 112%.
